# From PubChem BioAssay
# Compounds with a hit are over-represented: about 10% of the library has one in this group of screens.
# GLS inh = qHTS for Inhibitors of Glutaminase (GLS). Glutaminase kidney isoform, mitochondrial (Homo sapiens), O94925. GLS enzymatic activity, qHTS titration. Potency, µM (series often up to 45.5 µM), for the others: at the top dose activity change, negative = inhibition, most hits filed as inhibitors. actives 0.21% (n = 410,000). AID 624170, 2012; note: % is set by controls: 0 for no effect and ±100 for the full control effect
#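 Enzyme dispensed in phosphate buffer (45 mM, pH 8.2, 0.02% Tween-20), compounds pinned in, then 1 mM L-glutamine solution and the glutamate oxidase–HRP–Amplex Red mix added; fluorescence read immediately and again after 30 min at room temperature.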
# JMJD2A Tudor = qHTS Assay for Inhibitors of JMJD2A-Tudor Domain. AID 504339, 2011. actives 4.4% (n = 390,000). AlphaScreen JMJD2A-Tudor / H3K4me3 peptide binding. Potency, µM (top dose mostly 114 µM), for the others: top-dose activity change, negative = inhibition, usual class: inhibitors; note: % is set by controls: 0 for no effect and ±100 for the full control effect; nearly all actives have a fitted effect of over 50% in size
# HP1b chromo inh = HTS for Inhibitors of HP1-beta Chromodomain Interactions with Methylated Histone Tails; Potency, µM (top dose mostly 114 µM), for inactives: top-dose activity change, negative = inhibition, hits mostly inhibitors; AlphaScreen HP1-beta / biotin-H3K9me3 peptide binding; Chromobox protein homolog 1 (Homo sapiens), P83916; actives 0.56% (n = 390,000); AID 540317, 2011; note: nearly all actives have a fitted effect of over 70% in size
# Target sequence (P83916 whole entry, looked up): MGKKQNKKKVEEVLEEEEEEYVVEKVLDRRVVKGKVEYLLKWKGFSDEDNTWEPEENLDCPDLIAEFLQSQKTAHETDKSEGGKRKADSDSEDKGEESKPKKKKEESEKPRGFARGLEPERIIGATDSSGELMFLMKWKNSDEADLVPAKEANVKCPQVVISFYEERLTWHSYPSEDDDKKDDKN
#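 HP1-beta protein (50 nM final) preincubated 30 min at room temperature with biotinylated H3(1-18)K9me3 peptide (50 nM) in PBS pH 7.4, 0.01% Tween-20, then compound added for 30 min. AlphaScreen streptavidin donor/nickel chelate acceptor beads (10 ug/mL final), 30 min dark, luminescence read.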
# G9a inh = qHTS Assay for Inhibitors of Histone Lysine Methyltransferase G9a | G9a H3K9 monomethylation, AlphaScreen, 2 h | actives 8.8% (n = 350,000) | Potency, µM (titrated, usually from 102 µM), without a hit: at the highest dose activity, negative = inhibition, actives largely listed as inhibitors | Histone-lysine N-methyltransferase EHMT2 (Homo sapiens), Q96KQ7; note: % is set by controls: 0 for no effect and ±100 for the full control effect; nearly all actives have a fitted effect of over 75% in size
# Target sequence (Q96KQ7 913-1193 limits assumed): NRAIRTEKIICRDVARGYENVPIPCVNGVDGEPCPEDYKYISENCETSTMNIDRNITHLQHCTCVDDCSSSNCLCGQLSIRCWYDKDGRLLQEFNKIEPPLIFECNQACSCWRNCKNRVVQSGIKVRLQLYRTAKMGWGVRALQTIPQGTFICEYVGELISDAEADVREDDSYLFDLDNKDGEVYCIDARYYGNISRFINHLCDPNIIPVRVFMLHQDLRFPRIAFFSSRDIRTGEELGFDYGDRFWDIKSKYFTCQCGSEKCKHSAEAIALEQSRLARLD
#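 Enzyme 20 nM + cpd, 15 min RT; add b-H3K9 pep 500 nM / SAM 20 uM; 2 h RT; anti-H3K9me1 Ab 0.5 ug/mL + SA donor / anti-rabbit acceptor beads 20 ug/mL each, 10 min; AlphaScreen read.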
# L3MBTL1 inh = qHTS Assay for the Inhibitors of L3MBTL1; Lethal(3)malignant brain tumor-like protein 1 (Homo sapiens), Q9Y468; AlphaScreen L3MBTL1–H3K9me1 peptide binding; Potency, µM (highest dose often 57.1 µM), without a hit: at the top dose activity, negative = inhibition, most hits filed as inhibitors; actives 0.66% (n = 230,000); note: % is set by controls: 0 for no effect and ±100 for the full control effect; nearly all actives have a fitted effect of over 60% in size
#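 L3MBTL1 50 nM + b-AHA-H3(1-15)K9me1 75 nM, 30 min RT; compound added, 30 min RT; streptavidin donor/Ni-chelate acceptor beads 10 ug/mL each final, 30 min RT dark; AlphaScreen read.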
# BAZ2B block = qHTS Assay for Inhibitors of BAZ2B; actives 4.4% (n = 360,000); AlphaScreen BAZ2B-H3K14Ac peptide displacement; Potency, µM (highest dose often 114 µM), for the others: at the top dose activity change, negative = inhibition, most hits filed as inhibitors; Bromodomain adjacent to zinc finger domain protein 2B (Homo sapiens), Q9UIF8; note: % is set by controls: 0 for no effect and ±100 for the full control effect; nearly all actives have a fitted effect of over 60% in size
#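 AlphaScreen luminescence quantifies BAZ2B engagement of H3K14Ac peptide; the protein and biotinylated peptide are both at 50 nM final, buffer PBS pH 7.4 with 0.01% Tween-20, all steps at room temperature.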
# Starred values were filed as active, the others as inactive; ? = inconclusive; nt = no result given; [ ] = dose if it differs, or a comment. Calls come from the whole dose curve; as a rule, active = well fitted curve in the direction sought with a large enough effect; inconclusive = small, poorly fitted or top-dose-only effect, or another doubt; inactive = no such curve, though single readings can be large; an effect the other way counts as inactive or inconclusive. Potency is the fitted concentration of half-maximal effect.
SMILES,GLS inh,JMJD2A Tudor,HP1b chromo inh,G9a inh,L3MBTL1 inh,BAZ2B block
CCOc1ccccc1NC(=O)c1c(NCc2ccc(C)o2)sc2c1CCCCC2,-4%,?,-14%,5µM*,nt,-19%
COc1cc(C2NC(=O)NC(O)(C(F)(F)F)C2C(=O)c2ccc(Cl)cc2)ccc1O (stereo not given),9%,-18%[57.1 µM],50%,79µM*,3%,-27%
CCS(=O)(=O)n1nc(-c2ccc(C)cc2)nc1N,4%,5%,42%,-11%[12.7 µM],3%,6%
O=C(Nc1nnc(SCc2ccccn2)s1)C1CC(=O)N(c2ccc(F)cc2)C1 (stereo not given),-1%,-28%,11%,28µM*,nt,-24%
CCOC(=O)C1CCCN(c2c(C(=O)c3ccc(C)cc3)cnc3ccc(OCC)cc23)C1 (stereo not given),1%,35µM*,-17%,1.4µM*,nt,50µM*
CSc1ccccc1OCc1cc(C(=O)N(C)CCn2nc(C)cc2C)no1,?,13µM*,-4%,0%[0.501 µM],nt,?
COc1ccc(C(=O)N2CCC[C@@]3(CCN(Cc4ccc(C#N)cc4)C3)C2)cc1,nt,nt,nt,1%[12.7 µM],nt,nt
O=C(c1ncn[nH]1)N1CCN(c2nc(-c3ccccc3)cs2)CC1,16%,-35%,-18%,?,-3%,-34%
O=C(/C(=C/O)N=Nc1cccc(C(F)(F)F)c1)c1ccccc1,-1%,45µM*,?,45µM*,?,25µM*
CC(=O)NCCNC(=O)c1ccc(Cn2c(=O)[nH]c3ccsc3c2=O)cc1,6%,-1%,22%,51%,nt,4%
CN(C)c1ncc2nc(-c3cn(C)c4ccccc34)c(=O)n(C[C@H]3CCCO3)c2n1,nt,nt,nt,1%[0.501 µM],nt,nt
CCOC(=O)c1cnc2c(ccc3ccccc32)c1Nc1ccc(Cl)cc1,6%,6%,38%,1%[59 µM],nt,-2%
C/C(CC(=O)NCc1ccccc1)=N\NC(=O)c1cnccn1,12%,?,22%,40µM*,1%,12%
Cc1cc(C)c2sc(N(CCCN(C)C)C(=O)c3ccc(S(=O)(=O)N4CCCc5ccccc54)cc3)nc2c1,2%,40µM*,-7%,45µM*,-17%,11µM*
COc1ccc2c(c1)c1c(c(=O)n(-c3ccccc3)c(=O)n1CC(=O)Nc1ccc(F)cc1)n2C,-1%,4%,24%,6%[59 µM],nt,-3%
COc1ccc(OC)c(CNc2ncnc3onc(-c4ccc(Cl)cc4)c23)c1,3%,-18%,26%,4%[59 µM],nt,-20%
Cc1n[nH]c(=O)c2c(NC(=O)CSc3ccc(F)cc3)oc(C)c12,-11%,-17%,12%,-50%,-7%,3%
CC[n+]1c(C=C2C=C(C)OC(C)=C2)sc2ccccc21,-18%,-23%,33%,-24%,-1%,-31%
COc1cccc(-c2cncnc2NCc2cccs2)c1,nt,nt,nt,8%[0.501 µM],nt,nt
Cc1cc(C)nc(NC(=S)NC(=O)c2ccccc2F)n1,1%,?,12%,nt,nt,nt
Cc1ccc(CN2CCSCC2)c(C)c1,2%,-100%,?,4.5µM*,-6%,?
N#CC1=C(N)SC(N)=C(C#N)C1c1c(Cl)cccc1Cl,19%,?,-9%,11µM*,9%,?
CCOC(=O)N/N=C/c1ccc(N2CCOCC2)s1,25%,-25%,0%,40µM*,-5%,-4%
CCCCN(C)S(=O)(=O)c1cc(-c2nnc3c4ccccc4c(C)nn23)ccc1C,2%,-10%,1%,1%[59 µM],nt,7%
COC(=O)C1=C(C)N(Cc2ccco2)C(=O)/C1=C\c1ccc([N+](=O)[O-])cc1,-3%,?,-9%,18µM*,-3%,?
SMILES,GLS inh,JMJD2A Tudor,HP1b chromo inh,G9a inh,L3MBTL1 inh,BAZ2B block
CCCN(CCC)CCCNC(=O)C1CCN(c2nc3ccc(CC)cc3s2)CC1,7%,-20%,-2%,-27%[59 µM],nt,-5%
S=c1[nH]nc(-c2ccc(Br)cc2)n1Cc1ccccc1,?,?,-21%[57 µM],10µM*,-13%,?
NC(=O)c1cc([N+](=O)[O-])c(Cl)cc1NCc1ccccn1,4%,56µM*,10%,11%[2.33 µM],-3%,79µM*
CCOc1nc(Nc2ccc(OC)c(Cl)c2)nc(N2CCN(c3ccc(OC)cc3)CC2)n1,1%,35µM*,?,11µM*,nt,11µM*
NNc1nc2ccc(F)cc2s1,-1%,?,-38%,?,-10%,45µM*
COc1ccc(Cl)cc1N1Cc2ccccc2C1,1%,-24%,23%,?,nt,?
COc1ccccc1NC(=O)/C=C\c1ccco1,-11%,-31%,-1%,40µM*,nt,?
CC1(C)CC(=O)c2cc(-c3nc(-c4ccc(Cl)cc4)cs3)c(=O)n(-c3ccc(Cl)cc3)c2C1,-3%,-1%,40%,-1%[59 µM],nt,7%
COCCn1c(=O)c(-c2ccc(OC)cc2)nc2cnc(OCc3ccccc3)nc21,nt,nt,nt,-5%[0.501 µM],nt,nt
O=C(Cc1ccccc1)Nc1nc(=O)c2ccccc2s1,-2%,12%[11.4 µM],51%,25µM*,-4%,-24%[57.1 µM]
COCCn1c(=O)c(-c2ccccc2)nc2cnc(Nc3cccc(OC)c3)nc21,nt,nt,nt,-4%[0.501 µM],nt,nt
